# From PubChem
# TDP1 cell noCPT – qHTS for Inhibitors of human tyrosyl-DNA phosphodiesterase 1 (TDP1): qHTS in cells in absence of CPT; DT40 Tdp1-/- hTDP1 cells, no CPT, ATP luminescence, 48 h; hit rate 15% among 420,000; Potency, µM (series often up to 46.2 µM), for inactives: top-dose activity change, negative = growth inhibition, most hits filed as inhibitors; also: nearly all actives have a fitted effect of over 55% in size
#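 A cellular qHTS used chicken DT40 cells lacking endogenous Tdp1 but carrying stably transfected human TDP1. Compounds were applied without camptothecin, and cell growth kinetics were judged by ATP-dependent luminescence after ≥48 hr.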
# RORgamma inh – inhibitors of mouse ROR gamma transcriptional activity. Potency, µM (highest dose often 53.6 µM), for the others: at the top dose activity change, negative = inhibition, actives largely listed as inhibitors. Drosophila S2 Gal4-RORgamma UAS-luciferase reporter, 20 h. AID 2551. hit rate 5.4% among 310,000; also: nearly all actives have a fitted effect of over 60% in size
#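 ROR gamma transcriptional activity was tracked as Gal4-UAS luciferase output in stably transfected Drosophila Schneider cells, with compound added 1 hr before 700 uM copper sulfate induction and a 20 hr ambient-temperature incubation.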
# ELG1 repair inh – blocks ELG1-dependent DNA repair in HEK293T cells; AID 504467; HEK293T ELG1-luciferase reporter, luminescence, 16 h; DNA damage induced by 5-fluorouridine; hit rate 2.3% among 330,000; Potency, µM (titrated, usually from 46.1 µM), for inactives: at the top dose activity change, negative = inhibition, hits mostly inhibitors; also: nearly all actives have a fitted effect of over 55% in size
#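 Reporter activity after DNA damage by 5-fluorouridine is monitored. Compound-treated cells incubate 16 hr at 37 °C, then ONE-Glo is added for 30 min before luminescence reading.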
# VP16 counter – counter-screen for ROR gamma inhibitors: Gal4-VP16 reporter; Drosophila S2 Gal4-VP16 UAS-luciferase, luminescence, 20 h; Potency, µM (highest dose often 53.6 µM), inactives show at the highest dose activity, negative = inhibition, usual class: inhibitors; hit rate 3.5% among 310,000; AID 2546;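 also: Gal4-VP16 expression switched on by copper sulfate through the metallothionein promoter; nearly all actives have a fitted effect of over 50% in size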
# DT40 TDP1 CPT – DT40-hTDP1 cell growth loss with CPT; AID 686979; hit rate 12% among 420,000; Potency, µM (highest dose often 46.2 µM), for the others: at the top dose activity change, negative = growth inhibition, usual class: inhibitors; chicken DT40 Tdp1-/-;hTDP1 cells + 20 nM CPT, ATP luminescence, 48 h; also: nearly all actives have a fitted effect of over 55% in size
#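 Cell growth measured by CellTiter-Glo luminescence after a minimum 48 h, 37 C compound exposure with 20 nM CPT in Tdp1-knockout DT40 cells stably expressing hTDP1, seeded 400/well; qHTS titration format.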
# 12-LOX inh – inhibitors of human 12S-lipoxygenase ALOX12; P18054; purified 12hLO, xylenol orange hydroperoxide absorbance; Potency, µM (doses to about 108 µM), without a hit: top-dose activity change, negative = inhibition, actives largely listed as inhibitors; hit rate 1.1% among 580,000; AID 1671190
# Target sequence (P18054 whole entry, looked up): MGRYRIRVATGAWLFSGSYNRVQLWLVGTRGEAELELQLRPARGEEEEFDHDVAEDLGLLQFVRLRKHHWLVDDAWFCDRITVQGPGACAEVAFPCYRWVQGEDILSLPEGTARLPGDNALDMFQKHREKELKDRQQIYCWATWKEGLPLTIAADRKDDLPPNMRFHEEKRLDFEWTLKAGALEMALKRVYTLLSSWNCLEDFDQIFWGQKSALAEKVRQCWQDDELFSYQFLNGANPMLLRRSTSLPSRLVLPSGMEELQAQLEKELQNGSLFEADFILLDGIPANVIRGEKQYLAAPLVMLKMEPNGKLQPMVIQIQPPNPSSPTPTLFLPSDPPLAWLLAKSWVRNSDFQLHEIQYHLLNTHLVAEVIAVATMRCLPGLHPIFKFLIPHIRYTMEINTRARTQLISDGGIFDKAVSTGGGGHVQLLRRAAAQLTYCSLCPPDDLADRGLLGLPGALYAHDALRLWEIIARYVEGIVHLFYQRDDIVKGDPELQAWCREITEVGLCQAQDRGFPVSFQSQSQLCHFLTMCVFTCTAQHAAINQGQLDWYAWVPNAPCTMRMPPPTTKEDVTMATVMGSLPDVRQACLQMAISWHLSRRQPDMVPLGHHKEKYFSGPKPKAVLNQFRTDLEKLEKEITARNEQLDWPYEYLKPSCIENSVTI
#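 Hydroperoxide product was detected by ferrous iron/xylenol orange as the 573 to 405 nm absorbance ratio. Arachidonic acid at 40 uM (final) was turned over for 30 min at room temperature by 150 nM human 12hLO, pH 7.0 Hepes buffer, after 15 min compound preincubation.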
# The depositor's hits bear a star; ? = inconclusive; / = no result shown. Most compounds without a hit are left out; they make up all but 15% or so of the library. Calls follow the shape of the dose curve; as a rule, active = well fitted curve in the direction sought with a large enough effect; inconclusive = small, poorly fitted or top-dose-only effect, or another doubt; inactive = no such curve, though single readings can be large; an effect the other way counts as inactive or inconclusive. % is scaled to controls: 0 for no effect and ±100 for the full control effect; potency is read from the fitted curve at half-maximal effect.
SMILES,TDP1 cell noCPT,RORgamma inh,ELG1 repair inh,VP16 counter,DT40 TDP1 CPT,12-LOX inh
CC(=O)NCCC(Cc1ccccc1)c1ccco1 (stereo not drawn),-6%,-44%,?,?,-9%,?
CCN(CC)c1cc(CCC(=O)N2CCC(C)CC2)ccn1,/,/,/,/,/,44%
CN(CC(=O)Nc1c(Cl)cccc1Cl)Cc1ncc(-c2ccc(F)cc2)o1,/,/,/,/,/,14%
CN1C(=O)c2ccccc2Sc2ccc(NC(=O)N3CCN(c4cccc(Cl)c4)CC3)cc21,5.2µM*,/,/,/,7.3µM*,-16%
CSc1ccccc1C(=O)C1CCCN(Cc2cnn(-c3ccccc3)c2)C1 (stereo not drawn),?,-5%,-18%,0%,-27%,-8%
Cc1ccc2sc(N(Cc3cccnc3)C(=O)c3ccc(S(=O)(=O)N(C)C)cc3)nc2c1C,/,/,/,/,/,4%
CCNC(=O)CC1C(=O)N(CC)C(=S)N1NC(=O)c1ccc(Cl)cc1 (stereo not drawn),2%,-10%,-4%,5%,3%,-16%
O=C(CCc1ccc(Oc2cc([N+](=O)[O-])cc([N+](=O)[O-])c2)cc1)N1CCCCC1,?,?,13µM*,13µM*,?,-16%
Cc1cccc(NC(=S)N(C)Cc2cn(C)c3ccccc23)c1,16µM*,?,?,?,26µM*,-22%
CCOC(=O)C1CCN(c2nc3ccccc3nc2Cl)CC1,-11%,/,/,/,0%,0%
Cc1ccc(C(=O)Nc2ccc(C(F)(F)F)n(C)c2=O)cc1,-7%,2%,?,-5%,-16%,-9%
CC1=C(C(=O)OC(C)C)C(C)C(C(=O)OC(C)C)=C(C)N1,?,7%,?,-7%,11µM*,-15%
Cc1ccc(NC(=O)C2=C(c3ccccc3)NC(=S)NC2c2ccc(C(C)(C)C)cc2)cc1 (stereo not drawn),/,/,/,/,/,14µM*
O=C(Cc1c(Cl)cccc1Cl)NC(c1cccs1)C1CC1 (stereo not drawn),/,/,/,/,/,8%
O=C(CNC(=O)c1cnccn1)NC1CCCc2c1[nH]c1ccc(Cl)cc21 (stereo not drawn),/,/,/,/,/,29%
Cc1cccc(NC(=O)c2oc3ccc(S(=O)(=O)N4CCOCC4)cc3c2C)c1C,23µM*,25%,?,-19%,?,9%
C=C(C)Cn1c(SCC(=O)O)nc2c1c(=O)n(C)c(=O)n2C,/,/,/,/,/,-7%
COCc1c(C(=O)N2CCC(C(=O)Nc3ccc4c(c3)OCO4)CC2)oc2ccccc12,/,/,/,/,/,-1%
Cc1c(O)ccc(/C(Cc2ccc3ccccc3n2)=N\N)c1O,10µM*,-16%,?,5%,7.3µM*,15%
COCCn1c(N2CCN(c3ccc(OC)cc3)CC2)nc2c1c(=O)n(C)c(=O)n2C,?,-1%,18µM*,7%,?,-7%
CC(C)CC(=O)NC(=S)N1CCN(c2ccc([N+](=O)[O-])cc2Cl)CC1,?,3.5µM*,?,?,?,?
CC(=O)N1CC2(CCN(CCc3ccccn3)CC2)CC1C(=O)O (stereo not drawn),/,/,/,/,/,-20%
O=C(Cn1cnc([N+](=O)[O-])n1)N/N=C/c1cc(Cl)ccc1O,7.3µM*,7.1µM*,?,?,4.6µM*,?
COc1cc(NC(=O)c2ccc(C#N)cc2F)ccc1NC(=O)c1cc2ccccc2o1,/,/,/,/,/,-13%
CC(NC(=O)c1n[nH]c(=O)c2ccccc12)c1ccco1 (stereo not drawn),/,/,/,/,/,-23%
CCc1ccccc1Nc1nn2c(=O)c3ccc(C(=O)NCc4ccccc4OC)cc3nc2s1,?,/,/,/,12µM*,-19%
CCOc1ccc(C(=O)Nc2cc(-c3nc4cc(OC)ccc4o3)ccc2C)cc1[N+](=O)[O-],/,/,/,/,/,-11%
CCOc1cccc(N(C(=O)CCC(=O)Nc2cc(C)on2)C(C(=O)NC(C)(C)C)c2ccc(OC)cc2)c1 (stereo not drawn),?,20%,0%,4%,29µM*,16%
Cc1sc2ccccc2[n+]1CCCC[n+]1c(C)sc2ccccc21,2.5µM*,/,/,/,4.5µM*,/
